# SENP6 block: blocks the human protease SENP6. Q9GZR1. Recombinant SENP6 catalytic domain, aminoluciferin luminescence. inhibition, % at 10 µM. actives 1.8% (n = 330,000). AID 2599;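 active = inhibition above about 50% at the single tested dose, limit read from the data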;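 note: plate controls were DMSO wells with enzyme for no effect and DMSO wells lacking enzyme for full effect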
# SENP8 block-1: inhibitors of human SENP8 protease; purified SENP8, Z-RLRGG-aminoluciferin cleavage, luminescence; inhibition, % at 10 µM; actives 1.2% (n = 330,000); AID 2540; in the data active = inhibition above about 50%
# Target sequence (Q96LD8 whole entry, looked up): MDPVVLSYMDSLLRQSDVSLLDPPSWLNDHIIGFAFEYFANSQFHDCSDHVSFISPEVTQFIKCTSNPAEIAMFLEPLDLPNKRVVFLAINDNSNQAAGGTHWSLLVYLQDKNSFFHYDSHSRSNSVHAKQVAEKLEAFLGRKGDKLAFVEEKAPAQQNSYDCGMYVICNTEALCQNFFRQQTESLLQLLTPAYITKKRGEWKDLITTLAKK
# PPC-1+TRAIL kill: PPC-1 cancer cell killing with TRAIL present; cell killing (% activity), % at 4 µM or 5 µM; PPC-1 cells + TRAIL, ATPLite viability luminescence; actives 0.41% (n = 220,000);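 active = cell killing above 50% in the first pass at 4 µM, then a duplicate retest at 5 µM averaging 50% or more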;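 note: plate controls were cells with TRAIL plus DMSO for no effect and medium-only wells lacking cells for full effect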
# TRAIL sens C8: caspase-8 TRAIL sensitization; NB7+C8 cells + TRAIL, ATPlite viability luminescence; inhibition (viability loss, TRAIL sensitization), % at 10 µM; actives 1% (n = 360,000); AID 624354;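 active = compounds causing at least 50% loss of cell viability in the single-dose screen, relative to plate controls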
# SENP8 block-2: inhibitors of human SENP8 protease | recombinant SENP8, Nedd8 substrate fluorescence | inhibition, % at 20 µM | actives 0.64% (n = 360,000) | AID 602440; in the data active = inhibition mostly above about 40%, no sharp cut-off; inactive = mostly below about 27%
# SENP7 inh: SENP7 protease inhibition | inhibition, % at 5 µM | AID 434973 | Q9BQF6 | recombinant SENP7, Z-RLRGG-aminoluciferin luminescence, 40 min | actives 1.5% (n = 330,000);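 active = inhibition above about 50% at the single test dose, limit read from the data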;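 note: plate controls were DMSO with enzyme for no effect and no enzyme buffer wells for full effect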
# Target sequence (Q9BQF6 706-1050 limits assumed): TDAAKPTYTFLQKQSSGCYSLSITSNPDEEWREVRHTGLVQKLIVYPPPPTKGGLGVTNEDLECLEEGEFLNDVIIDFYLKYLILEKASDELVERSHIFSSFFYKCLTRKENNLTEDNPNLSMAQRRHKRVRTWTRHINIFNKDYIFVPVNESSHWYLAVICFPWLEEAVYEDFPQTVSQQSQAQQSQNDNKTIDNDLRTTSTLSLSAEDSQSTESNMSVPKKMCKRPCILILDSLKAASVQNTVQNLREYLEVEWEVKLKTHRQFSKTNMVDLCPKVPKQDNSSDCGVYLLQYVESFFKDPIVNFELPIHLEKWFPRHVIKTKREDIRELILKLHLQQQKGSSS
# SENP8 conf: human SENP8 inhibition, confirmed | shares compounds with SENP7 inh | Recombinant SENP8, Z-RLRGG-aminoluciferin luminescence, 60 min | inhibition, % at 12.5 µM | actives 40% (n = 6,200) | AID 488912;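 active = mean inhibition across replicates above about 50%, limit read from the data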
# SENP6 conf: confirmation of human SENP6 protease inhibitors; shares compounds with SENP7 inh; AID 488915; actives 58% (n = 6,200); inhibition, % at 12.5 µM; recombinant SENP6, Z-RLRGG-aminoluciferin luminescence
# SENP7 conf: confirmation of human SENP7 protease inhibitors | inhibition, % at 12.5 µM | actives 69% (n = 6,200) | shares compounds with SENP7 inh | recombinant SENP7, Z-RLRGG-aminoluciferin luminescence, 40 min
# Casp3 select: inhibits human caspase-3 in SENP selectivity test; shares compounds with SENP7 inh; purified caspase-3, Z-DEVD-aminoluciferin luminescence, 60 min; inhibition, % at 12.5 µM; actives 60% (n = 6,200); AID 488918;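 active = mean inhibition above about 50%, limit read from the data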;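 note: plate controls were enzyme with DMSO for no effect and wells without caspase-3 for full effect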
# Luc interf: luminescence interference (SENP counter-screen); shares compounds with SENP7 inh; inhibition, % at 12.5 µM; actives 39% (n = 6,200); Pre-incubated SENP8/Z-RLRGG-aminoluciferin, luciferase luminescence interference; AID 488919;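 active = mean inhibition above about 50% when retested at one dose, limit read from the data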;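 note: plate controls were DMSO wells with completed reaction for no effect and substrate without enzyme for full effect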
# Active calls of the source: *; i = inactive; . = no result given. Compounds with a hit are over-represented: about 3% of the library has one in this group of screens.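 Rule for the calls, unless noted: active = mean inhibition above about 50% in the one-dose retest (limit read from the data); inactive = the rest.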
SMILES,SENP6 block,SENP8 block-1,PPC-1+TRAIL kill,TRAIL sens C8,SENP8 block-2,SENP7 inh,SENP8 conf,SENP6 conf,SENP7 conf,Casp3 select,Luc interf
O=C(Nc1ccc(C(F)(F)F)cc1)c1ccccc1,39.7,20.0,.,0.0,17.0,62.7*,-4.4,16.5,41.7,32.4,4.2
O=C(COC(=O)c1cc(S(=O)(=O)N2CCOCC2)ccc1Cl)NCc1ccc2c(c1)OCO2,2.1,3.7,.,-0.1,1.2,5.0,.,.,.,.,.
CN1CCc2c(sc(NC(=O)c3ccc4ccccc4c3)c2C(N)=O)C1,61.9*,66.5*,.,34.5,-315.1,68.4*,59.0*,61.4*,88.2*,61.2*,43.6
COc1cccc(N/C=C/C(=O)c2ccc(OC)c(OC)c2)c1,89.1*,64.3*,.,-23.0,-270.6,75.4*,-8.9,70.1*,93.4*,70.0*,15.5
FC(F)(F)c1nnc(-c2ccccc2)nc1Sc1ccccc1,-4.0,-0.8,10.0,9.3,17.1,-7.8,.,.,.,.,.
Cc1nc2ccc(NC(=O)Cc3cccc(F)c3)cc2s1,-12.9,-13.3,3.0,2.7,4.2,0.4,.,.,.,.,.
CN1CCN(C(=O)/C=C/c2ccc(Cl)c(Cl)c2)CC1,-7.0,-5.5,.,-6.9,4.6,3.6,.,.,.,.,.
Cc1ccc(O)c(NC(=O)c2noc3c2CCc2ccccc2-3)c1,6.6,16.1,11.3,12.6,1.5,66.1*,-31.1,-16.6,-4.9,0.1,-8.2
Cc1ccc(C)c(NC(=O)c2ccc3ccccc3n2)c1,96.8*,90.8*,37.4,48.0,23.8,97.0*,81.8*,16.5,34.7,66.9*,16.5
CN(C)S(=O)(=O)c1cccc(NC(=O)c2ccc(S(=O)(=O)N3CCCC3)cc2)c1,-16.5,-11.2,.,34.1,11.5,5.0,.,.,.,.,.
O=c1[nH]c(Nc2ccccc2)cc2cc(Br)ccc12,96.0*,96.5*,.,0.5,-173.5,93.7*,95.9*,98.0*,96.1*,95.2*,17.6
COc1ccc(OCC(=O)Nc2cccc(-c3nc4ccccc4[nH]3)c2)cc1,74.4*,61.4*,23.4,8.7,-20.5,75.5*,76.7*,75.7*,92.4*,58.1*,78.8*
CCOC(=O)c1sc(NC(=O)c2ccco2)nc1C,58.8*,9.3,8.1,24.4,-48.9,54.0*,6.3,5.7,-6.2,5.4,-3.1
CC(=O)Nc1nc(-c2ccc3c(c2)OCO3)cs1,52.3*,8.9,14.8,17.9,26.6,41.5,27.2,24.5,56.3*,52.5*,22.1
COc1cccc(NC(=O)Cc2ccccc2)c1,74.0*,67.0*,5.0,24.9,18.0,78.4*,69.8*,65.2*,89.8*,83.3*,76.3*
CCCCCCCN1CCN=C1N(C)C,11.3,-2.2,.,-4.3,11.5,-1.1,.,.,.,.,.
Oc1ccc(/C=N/N2CCCCC2)c(O)c1O,56.0*,19.7,.,-6.5,51.6*,10.5,-4.1,8.1,4.6,2.8,1.0
Cc1ccccc1C1=NC(c2ccc(F)cc2F)ON1 (stereo unspecified),66.3*,35.4,34.1,2.0,20.2,33.6,-13.6,4.8,40.3,13.6,4.7
Cc1cccc(NC2=C(NCCO)C(=O)c3ccccc3C2=O)c1,14.9,6.8,-4.7,6.3,17.4,-0.7,.,.,.,.,.
Cc1ccc(/C=N\NC(=O)c2csnn2)cc1,54.9*,29.9,18.6,11.6,24.1,50.4*,41.3,39.3,76.6*,81.0*,27.7
Cc1cc(C(=O)C(C)OC(=O)c2cnccn2)c(C)n1-c1ccccc1 (stereo unspecified),-13.3,-0.5,.,9.2,14.6,6.6,.,.,.,.,.
CCCc1cc(C(=O)Nc2ccc(F)cc2F)no1,62.9*,38.3,12.5,-6.4,13.1,40.3,7.7,38.7,71.0*,60.0*,0.0
O=C(Nc1ccc2c(c1)OCO2)c1ccncc1,-2.8,-17.4,-2.3,1.8,14.2,-14.9,.,.,.,.,.
CCn1c(C)nc2cc(C(=O)N/N=C/c3ccccc3)ccc21,19.8,7.5,11.3,5.6,2.4,-2.3,.,.,.,.,.
Cc1ccc(C(=O)Nc2ccc(S(=O)(=O)Nc3cnc4ccccc4n3)cc2)cc1,-14.0,4.2,.,-13.1,-318.8,1.7,.,.,.,.,.
SMILES,SENP6 block,SENP8 block-1,PPC-1+TRAIL kill,TRAIL sens C8,SENP8 block-2,SENP7 inh,SENP8 conf,SENP6 conf,SENP7 conf,Casp3 select,Luc interf
COc1cccc2c1C1COC3C4CC(C(=O)O)C(C(C2)N13)N4C (stereo unspecified),.,.,.,5.1,-1.3,.,.,.,.,.,.
Cc1ccc(C)c(NC(=O)COC(=O)c2cc3ccccc3oc2=O)c1,-3.2,-1.2,.,-6.7,-129.6,11.8,.,.,.,.,.
COc1ccccc1C(=O)CSc1nccn1C,-9.8,-3.7,.,6.1,6.9,1.4,.,.,.,.,.
COc1ccc(C(=O)N2CCOC2CNC(=O)C(=O)NCc2ccccn2)cc1 (stereo unspecified),.,.,.,-13.3,2.1,.,.,.,.,.,.
Cc1ccccc1CNC(=O)CN(c1ccccc1Cl)S(C)(=O)=O,-0.2,0.7,.,-11.4,5.4,5.2,.,.,.,.,.
CCNC(=S)Nc1ccc(N2CCCCC2)cc1,-18.3,-4.2,4.6,5.3,7.2,-4.1,.,.,.,.,.
C=CC[C@H](CC(=O)NCCO)C(=O)NCCOC(=O)[C@@H](CC=C)CC(=O)OC(C)(C)C,-4.9,-10.8,.,-14.4,14.4,-4.3,.,.,.,.,.
COc1ccc(C(=O)O/N=C(\N)c2ccc(Cl)cc2)cc1,57.8*,45.0,.,22.8,17.9,68.4*,45.4,41.5,84.2*,72.5*,42.4
Oc1ccc(NCc2ccccc2OCc2ccccc2F)cc1,60.1*,19.8,12.0,-5.3,76.5*,31.0,17.4,19.9,5.1,6.7,5.2
COc1ccc(COC(=O)c2c(C)nn(-c3ccccc3)c2Cl)cc1,61.5*,30.3,.,-3.8,6.2,18.3,29.4,32.5,53.8*,30.0,14.9
O=C(Nc1cccc(Cl)c1)Nc1ccc2c(c1)OCO2,82.7*,60.8*,-8.3,25.1,22.9,74.6*,28.5,76.6*,94.3*,55.8*,20.7
COc1ccc(/C=C2\SC(=S)N(CCCC(=O)N3CCN(C)CC3)C2=O)cc1,70.4*,39.0,.,-13.4,12.6,28.3,57.2*,52.8*,76.0*,54.1*,51.9*

# Source: PubChem BioAssay (Sanford-Burnham Center for Chemical Genomics)
